CCHF vOTU inh = blocks the CCHF virus ovarian tumor domain protease | CCHFV vOTU protease, Pep-AMC fluorescence | inhibition, % at 11.5 µM | 370,000 compounds, 0.55% hits; in the data active = inhibition above about 30%
BJeLR lethal = kills HRASV12-expressing BJeLR cells. inhibition, % (test concentration not listed). 300,000 compounds, 0.17% hits. BJeLR (HRASV12) viability, CellTiter-Glo ATP luminescence, 48 h; in the data active = inhibition above about 50%
Sa RN4220 lethal = kills Staphylococcus aureus RN4220 | AID 1259311 | S. aureus RN4220 growth, OD600, 16 h | inhibition, % (concentration not given with the values) | 330,000 compounds, 0.33% hits; in the data active = inhibition above about 85%
Mtb hypoxia rep = inhibitors of hypoxia-regulated fluorescent reporter in Mycobacterium tuberculosis; 300,000 compounds, 0.1% hits; M. tuberculosis hypoxia-regulated fluorescent reporter, fluorescence; fluorescence inhibition, % (concentration not given with the values); in the data active = fluorescence inhibition mostly above about 23%, no sharp cut-off; inactive = mostly below about 17%
ugtP null kill = compounds lethal to S. aureus RN4220 ugtP deletion mutant. OD600 growth, 16 h. growth inhibition, % (concentration not given with the values). 330,000 compounds, 0.54% hits. AID 1259309; in the data active = growth inhibition above about 68%
RecA splice inh = Mtb RecA intein splicing inhibition; P9WHJ3; cell-free RecA intein splicing, fluorescence; inhibition, % (no concentration beside the values); 290,000 compounds, 0.75% hits; AID 2221; in the data active = inhibition above about 30%
Target sequence (P9WHJ3 whole entry, looked up, canonical isoform): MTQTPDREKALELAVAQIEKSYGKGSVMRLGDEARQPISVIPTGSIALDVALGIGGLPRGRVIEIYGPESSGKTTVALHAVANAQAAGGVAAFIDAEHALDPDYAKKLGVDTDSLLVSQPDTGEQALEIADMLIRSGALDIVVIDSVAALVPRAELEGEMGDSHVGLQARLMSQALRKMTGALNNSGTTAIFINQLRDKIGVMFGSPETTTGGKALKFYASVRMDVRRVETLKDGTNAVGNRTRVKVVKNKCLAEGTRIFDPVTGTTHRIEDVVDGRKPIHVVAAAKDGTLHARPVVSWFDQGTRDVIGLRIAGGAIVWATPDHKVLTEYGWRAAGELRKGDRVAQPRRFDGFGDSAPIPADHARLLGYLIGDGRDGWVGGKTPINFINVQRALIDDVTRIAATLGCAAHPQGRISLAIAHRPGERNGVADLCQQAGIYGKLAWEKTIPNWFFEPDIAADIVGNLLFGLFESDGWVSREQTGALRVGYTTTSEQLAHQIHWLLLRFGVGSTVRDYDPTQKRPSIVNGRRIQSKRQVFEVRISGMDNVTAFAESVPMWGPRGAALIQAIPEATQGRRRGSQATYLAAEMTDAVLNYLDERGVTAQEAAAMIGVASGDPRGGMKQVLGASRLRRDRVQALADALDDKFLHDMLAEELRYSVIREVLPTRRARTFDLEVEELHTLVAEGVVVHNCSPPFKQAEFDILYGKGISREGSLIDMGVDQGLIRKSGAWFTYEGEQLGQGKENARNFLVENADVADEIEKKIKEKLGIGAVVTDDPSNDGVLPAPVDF
GFP chromophore = counter-screen: blocks GFP chromophore formation. shares compounds with RecA splice inh. cell-free GFP chromophore formation, fluorescence. 2,100 compounds, 83% hits. AID 434968. EC50, µM; call rule not given here
Each line names hits and unclear results; the compound was inactive in the other large screens (follow-up assays come after a bar, where shown). Sampled rows, rich in hits. Any-hit rate of the full collection: about 1.6%.

CC(=O)OCCCNc1cc(Sc2ccc(C)cc2)c2nonc2c1[N+](=O)[O-]	none
CCOC(=O)C1C2COc3cc(OC)ccc3C2N2C(=O)CN(Cc3ccccc3)C(=O)[C@@]12C (some centres not stated)	none (no result: CCHF vOTU inh, BJeLR lethal, RecA splice inh)
FC(F)(F)c1cccc(Oc2nc(-c3ccccc3)nnc2C(F)(F)F)c1	RecA splice inh 58 | GFP chromophore 1.5
O=C(CSc1nc2ccccc2nc1N1CCCCC1)N1CCN(c2ccccc2)CC1	none
Cc1ccc(CSc2nc3ccsc3c(=O)n2Cc2ccccn2)cc1	ugtP null kill 86.9
COC(=O)C1=C(c2ccc(OC)c(OC)c2)CC2CCC1N2C(=O)N1CCC(C)CC1 (configuration not stated)	none (no result: CCHF vOTU inh, BJeLR lethal, RecA splice inh)
O=C(CN1CCOCC1)Nc1ncc(Cc2ccccc2Cl)s1	none
C(=N\Nc1nc2ccccc2[nH]1)/c1ccc2ncccc2c1	BJeLR lethal 88 (no result: Sa RN4220 lethal, Mtb hypoxia rep, ugtP null kill)
COc1ccc(CN2C(=O)C(CC(=O)NCCCN(C)C)CC(C(=O)N3CCOCC3)=C2C)cc1 (configuration not stated)	none (no result: BJeLR lethal, Sa RN4220 lethal, Mtb hypoxia rep, ugtP null kill, RecA splice inh)
O=C(/C=C/c1ccccc1)c1ccccc1	none (no result: Sa RN4220 lethal, Mtb hypoxia rep, ugtP null kill)
COc1cc(C(c2c(C)[nH][nH]c2=O)c2c(C)[nH][nH]c2=O)ccc1OS(=O)(=O)c1ccc(C)cc1	RecA splice inh 98 | GFP chromophore 0.44
O=C(NC1C(=O)NNC1c1ccccc1)c1ccc(F)cc1 (configuration not stated)	none (no result: RecA splice inh)
COc1ccc(NC(=O)/C(Cl)=C(/Cl)S(=O)Cc2ccccc2)cn1 (configuration not stated)	ugtP null kill 88, RecA splice inh 78 (no result: Mtb hypoxia rep) | GFP chromophore 6.6
CN1c2ccccc2C(C)(C)[C@]12C=Cc1cc(O)ccc1O2	none (no result: RecA splice inh)
COc1ccc(CS(=O)(=O)/C(Cl)=C(/Cl)C(=O)Nc2ccc(OC)nc2)cc1	ugtP null kill 100, RecA splice inh 78 (no result: CCHF vOTU inh, Mtb hypoxia rep) | GFP chromophore 9.7
S=C1NCC(CC2CCCCC2)N1CCCCC1CCCCC1 (configuration not stated)	none (no result: CCHF vOTU inh, BJeLR lethal, RecA splice inh)
Cc1cc(N2CCN(C)CC2)nc2ccc(NC(=S)N3CCCCC3)cc12	none
O=C(NN=Cc1cnc(N2CCCCC2)s1)c1ccc(C(F)(F)F)cc1	none (no result: CCHF vOTU inh, BJeLR lethal, RecA splice inh)
CCCn1c(SC2C(=O)CC(C)(C)CC2=O)nc2c1c(=O)n(C)c(=O)n2C	none
O=C(NC1CCCCC1)C1CC=CC2CCN(Cc3ccccc3)C(=O)C21 (configuration not stated)	none (no result: CCHF vOTU inh, BJeLR lethal, RecA splice inh)
Cn1c(-[n+]2c(-c3ccccc3)cc(-c3ccccc3)cc2-c2ccccc2)nc2c([N+](=O)[O-])cccc21	RecA splice inh 33 | GFP chromophore 30
CCOC(=O)Cc1[nH]nc2c1C(Cc1ccccc1)C(C#N)=C(N)O2 (configuration not stated)	none
COc1ccccc1N(C(=O)CCl)c1cn(C(C)=O)c2ccccc12	BJeLR lethal 65, RecA splice inh 51 | GFP chromophore 23
COc1ccc(C(=O)/C(C#N)=N/Nc2ccc([N+](=O)[O-])cc2)cc1	none (no result: Sa RN4220 lethal, Mtb hypoxia rep, ugtP null kill)
CCOc1cc(CNc2ccc(O)cc2)ccc1OCc1ccc(Cl)cc1Cl	RecA splice inh 40 (no result: CCHF vOTU inh, Sa RN4220 lethal, Mtb hypoxia rep, ugtP null kill) | GFP chromophore inactive
O=C(CCl)c1cc2c3c(c1)CC(=O)N3CCC2	RecA splice inh 43.6 (no result: Sa RN4220 lethal, Mtb hypoxia rep, ugtP null kill) | GFP chromophore 38.6
CC(C)c1nnc(NC(=O)c2nc(S(=O)(=O)Cc3ccccc3)ncc2Cl)s1	RecA splice inh 79 (no result: Sa RN4220 lethal, Mtb hypoxia rep, ugtP null kill) | GFP chromophore inactive
CC[n+]1c(/C=C/C=C/N(C(C)=O)c2ccccc2)sc2ccccc21	none (no result: Sa RN4220 lethal, Mtb hypoxia rep, ugtP null kill)
COc1ccc(/C=C2/SC(=S)N(NS(=O)(=O)c3ccc(C)cc3)C2=O)cc1	ugtP null kill 81.7
O=C1c2ccccc2-c2nnc(-c3ccc(F)cc3)cc21	none (no result: RecA splice inh)
CCCc1[nH]nc2c1C(c1ccoc1)C(C#N)=C(N)O2 (configuration not stated)	RecA splice inh 61 | GFP chromophore 19
O=c1[nH][nH]c(-c2ccccc2O)c1C(C[N+](=O)[O-])c1ccccc1 (configuration not stated)	none (no result: Sa RN4220 lethal, Mtb hypoxia rep, ugtP null kill)
CC(=O)c1cccc(N(CC(=O)NC2CCCCC2)C(=O)CNC(=O)c2cccs2)c1	none
CNCC(Cc1ccccc1)NCC(Cc1cccc2ccccc12)NCCc1ccc(C)cc1 (configuration not stated)	Sa RN4220 lethal 100.9, ugtP null kill 100.5 (not shown: CCHF vOTU inh, BJeLR lethal, Mtb hypoxia rep, RecA splice inh)
CCC1=C(OC(=O)N(CC)CC)N2C(=O)OC(=NCc3ccccc3)[C@]2(C)C2C1=CCC1C(=O)N(c3ccccc3)C(=O)C12 (some centres not stated)	none (no result: CCHF vOTU inh, BJeLR lethal, RecA splice inh)
CCCc1[nH]nc2c1C(c1cccc(OC)c1)C(C#N)=C(N)O2 (configuration not stated)	RecA splice inh 41.9 | GFP chromophore 38
COc1cc(C(c2c(C)[nH][nH]c2=O)c2c(C)[nH][nH]c2=O)ccc1OC(=O)c1cccc([N+](=O)[O-])c1	none (no result: BJeLR lethal, RecA splice inh)
Cc1ccc(-c2ccc(/C=N/N=C3/NC(=O)C(CC(=O)O)S3)o2)c([N+](=O)[O-])c1 (configuration not stated)	RecA splice inh 48 (no result: Sa RN4220 lethal, Mtb hypoxia rep, ugtP null kill) | GFP chromophore 34
CC(C)(c1ccccc1)c1ccc(OCC2CO2)cc1 (configuration not stated)	RecA splice inh 41 | GFP chromophore inactive
CC1=NNC(=O)C1C(c1ccc(F)cc1)C(C#N)C#N (configuration not stated)	RecA splice inh 85.3 | GFP chromophore 16.6
CCOC(=O)c1c(C)oc2c1C(=O)c1ccccc1C2=O	RecA splice inh 59 (no result: BJeLR lethal)
COCC(C)NC(=O)CCS(=O)(=O)c1nc(-c2ccc(OC)cc2)cc(C(F)(F)F)n1 (configuration not stated)	RecA splice inh 33 | GFP chromophore 35
CNc1cc(C)c(C#N)c2nc3ccccc3n12	none
COc1cc2c(cc1OC)C1(NCC2)C(=O)Nc2ccccc21 (configuration not stated)	none
COC(=O)[C@@]1(Cc2ccccc2)C=CC(C)N1C(C)=O (some centres not stated)	none (no result: CCHF vOTU inh, BJeLR lethal, RecA splice inh)
CCCCCn1c(=O)c(C(=O)Nc2nc3ccccc3[nH]2)c(O)c2ccccc21	ugtP null kill 100.6
CCCCCCCCOC(=O)c1c(CSC(=N)N)n(C)c2cc(Br)c(OC(C)=O)cc12	Sa RN4220 lethal 100, ugtP null kill 101, RecA splice inh 90 (not shown: Mtb hypoxia rep) | GFP chromophore 2.4
O=c1[nH]n(-c2ccccc2)c(=O)cc1Cl	none (no result: BJeLR lethal, RecA splice inh)
CC1=C(C)/C(=N\OS(=O)(=O)c2ccccc2)C=CC1=O	BJeLR lethal 84.3, RecA splice inh 41.4 (no result: CCHF vOTU inh, Sa RN4220 lethal, Mtb hypoxia rep, ugtP null kill)
COC(=O)CCSc1cc(NCCOC(C)=O)c([N+](=O)[O-])c2nonc12	RecA splice inh 54 | GFP chromophore 24

Screening results from PubChem.
